Molecules are shown by their SMILES. “And” between values parts separate entries of the source, which are not always exact repeats. Identical values can stand only once. Results filed as inconclusive are left out. The source made the active and inactive calls. Unless noted, calls follow the shape of the full dose curve.

Test [1] has as its target Bile acid receptor (Homo sapiens) (UniProt Q96RI1). The test can be described thus: qHTS assay for small molecule antagonists of farnesoid X receptor signaling (AID 588526). Also: % is scaled to controls: 0 for no effect and ±100 for the full control effect. In short, it runs like this:
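Beta-lactamase reporter antagonist mode: HEK293T FXR-UAS-bla cells, titrated compound, CDCA stimulation, 16 h 37 C, CCF4 dye 2 h RT. Data normalized to CDCA 50 uM and DMSO; Hill-fit IC50.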
(Quantitative high-throughput screening tests each substance at several concentrations.)

The target is the same in test [2]. Kind of test: qHTS assay for small molecule agonists of farnesoid X receptor signaling (AID 588527).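 Also: series mostly up to about 77 µM; 0% = vehicle basal and 100% = reference agonist.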 The following applies: HEK293T FXR-UAS-bla, beta-lactamase ratio, 16 h; activation: stronger effect = higher value. In short, it runs like this:
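Quantitative HTS used FXR-UAS-bla HEK293T cells with 16 h compound incubation at 37 C. EC50 values came from concentration-response curves normalized to chenodeoxycholic acid.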

Test [3] concerns the target Vitamin D3 receptor (Homo sapiens) (UniProt P11473). The test can be described thus: qHTS assay for small molecule antagonists of vitamin D receptor signaling (AID 588541).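 Also: receptor activated by calcitriol during compound treatment; series mostly up to about 77 µM; % is scaled to controls: 0 for no effect and ±100 for the full control effect.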 The method, boiled down:
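Antagonist-mode beta-lactamase reporter assay: HEK293T VDR-UAS-bla cells were exposed to titrated compound alongside 1-alpha,25-dihydroxyvitamin D3 at 3 nM final for 16 h. Values were normalized to the 50 nM agonist control and DMSO basal, with IC50 and efficacy from Hill equation fits.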

For test [4] the target is unchanged. The test can be described thus: qHTS assay for small molecule agonists of vitamin D receptor signaling (AID 588543).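 Also: 0% = DMSO basal and 100% = reference agonist control.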 In short, it runs like this: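 qHTS in agonist mode: compound titrations stimulate a VDR-driven β-lactamase reporter in HEK293T cells over 16 h at 37 °C. Response normalized to 50 nM 1α,25-dihydroxyvitamin D3 = 100%, DMSO = 0%; Hill fitting gives EC50 and maximal response.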

The target in test [5] is Retinoic acid receptor RXR-alpha (Homo sapiens) (UniProt P19793). The test can be described thus: qHTS assay for small molecule agonists of retinoid X receptor alpha signaling (AID 588544).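 Also: 0% = DMSO basal wells and 100% = reference agonist.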
Test [6] concerns the target Thyroid hormone receptor beta (Homo sapiens) (UniProt P10828). The test can be described thus: qHTS assay for small molecule agonists of thyroid hormone receptor beta signaling (AID 588545). The method, boiled down: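 Agonist activity was read as beta-lactamase CCF4 fluorescence (405 ex, 460/530 em), scaled between DMSO (0%) and 10 nM T3 (100%), then Hill-fitted for EC50 and efficacy. HEK 293 TR-UAS-bla cells in 2% charcoal/dextran FBS medium were exposed 18 h at 37 C.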

The nature of test [7]: qHTS assay for small molecule antagonists of retinoid X receptor alpha signaling (AID 588546; active = well fitted inhibition curve with a large enough effect in the signal ratio, with a control signal flat, not every such curve was filed as active; the % refers to the signal ratio;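 also: cells stimulated with 9-cis-retinoic acid as agonist; % is scaled to controls: 0 for no effect and ±100 for the full control effect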). The following applies: HEK293T RXRa-UAS-bla, beta-lactamase ratio, antagonist mode; measured here: W530 green channel, cytotoxicity proxy. The method, boiled down:
(§1)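 Beta-lactamase reporter inhibition, read as CCF4 fluorescence ratio (ex 405, em 460/530 nm) after 2 h at RT. HEK293T UAS-bla cells, 2500/well, were stimulated with 9-cis-RA at 500 or 100 nM final alongside test compound for 18 h at 37 C.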

For test [8], the target named is Retinoic acid receptor RXR-alpha (Homo sapiens) (UniProt P19793). The description is as above. Conditions: HEK293T RXRa-UAS-bla, beta-lactamase ratio, antagonist mode. In short, it runs like this:
as §1

The target of test [9] is Thyroid hormone receptor beta (Homo sapiens) (UniProt P10828). The test can be described thus: qHTS assay for small molecule antagonists of thyroid hormone receptor beta signaling (AID 588547; active = well fitted inhibition curve with a large enough effect in the signal ratio, with a control signal flat, not every such curve was filed as active; the % refers to the signal ratio;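 also: cells stimulated with 0.4 nM T3 agonist during compound exposure; series mostly up to about 77 µM; % is scaled to controls: 0 for no effect and ±100 for the full control effect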). The following applies: TR-UAS-bla HEK293, beta-lactamase ratio, antagonist mode, 18 h. The method, boiled down:
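Inhibition of T3-driven (0.4nM final) beta-lactamase reporter activity was measured over 0.59 nM to 92 uM compound after 18 h at 37 C. The cells were GripTite HEK293 TR-UAS-bla in charcoal/dextran-stripped serum, with CCF4 ratio read-out and IC50 from Hill fits.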

A short description of test [10]: qHTS assay for small molecule activators of the p53 signaling pathway (AID 651743; active = well fitted activation curve with a large enough effect in the signal ratio, not every such curve was filed as active; the % refers to the signal ratio; also: series mostly up to about 92 µM; % of control where 0% means no effect). The following applies: HCT-116 p53RE-bla, beta-lactamase FRET ratio, 16 h; activation: stronger effect = higher value. The method, boiled down: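 Screen for p53 pathway agonists uses stably transfected p53RE-bla HCT-116 cells, 4,000 per well, treated 16 h at 37 C with compounds in DMSO.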
Test [11] in a line: qHTS assay for small molecule activators of the nuclear factor-kappa B (NF-kB) signaling pathway (AID 651749; active = well fitted activation curve with a large enough effect in the signal ratio; the % refers to the signal ratio; also: series mostly up to about 77 µM; % of control where 0% means no effect). The following applies: NF-kB-bla ME-180 cells, beta-lactamase FRET ratio, 16 h; activation: stronger effect = higher value. In short, it runs like this: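 Stably transfected ME-180 line; NF-kB response element upstream of beta-lactamase. Treatment: compound or DMSO, 16 hr. Detection: fluorescent FRET substrate.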

Test [12] can be described thus: qHTS assay for environmental chemicals that activate the Aryl hydrocarbon Receptor (AhR) signaling pathway (AID 651777; active = well fitted curve in the direction sought with a large enough effect; an effect the other way counts as inactive or inconclusive; also: nearly all actives have a fitted effect of over 15% in size; also: potency is read from the fitted curve at half-maximal effect; as to activation: % of control where 0% means no effect). The following applies: 1A2-DRE human hepatoma cells, luciferase, 24 h; activation: stronger effect = higher value. The method, boiled down: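 Luminescence (One-Glo, 30 min, room temperature) reports AhR-driven luciferase in stably transfected human hepatoma cells bearing DRE and CYP1A2 promoter. Cells (1,200/well) were treated with compound for 24 hr at 37 C in qHTS format.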

Test [13] addresses Peroxisome proliferator-activated receptor alpha (Homo sapiens) (UniProt Q07869). Kind of test: qHTS assay for small molecule agonists of the peroxisome proliferator-activated receptor alpha (PPARalpha) signaling pathway (AID 651778; active = well fitted curve in the direction sought with a large enough effect; an effect the other way counts as inactive or inconclusive; also: % of control where 0% means no effect). The following applies: PathHunter PPARalpha complementation, chemiluminescence, 6 h; max response: stronger effect = higher value. In short, it runs like this: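 Chemiluminescence from complemented enzyme reported PPARalpha activation in cells after 6 hr of compound treatment at 37 C. The detection reagent was incubated for 60 min at room temperature, and compounds were scored as agonists.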

Test [14] can be described thus: qHTS assay for small molecule agonists of the antioxidant response element (ARE) signaling pathway measured by Nrf2-dependant transcriptional activity (AID 720636; active = well fitted curve in the direction sought with a large enough effect in the repeat runs; an effect the other way counts as inactive or inconclusive; also: % of control where 0% means no effect). The method, boiled down: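 Nrf2-dependent transcription read as ONE-Glo luciferase signal from ARE-luc HepG2 reporter cells after 16 hr compound treatment at 37 C, 5% CO2, in assay medium with 1% dialyzed FBS.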

Test [15] in a line: qHTS assay for small molecule agonists of the antioxidant response element (ARE) signaling pathway measured by Nrf2-dependant transcriptional activity - cell viability counter screen (AID 720653; active = well fitted curve in the direction sought with a large enough effect in the repeat runs; an effect the other way counts as inactive or inconclusive; also: % is scaled to controls: 0 for no effect and ±100 for the full control effect). The following applies: ARE-bla HepG2 viability, CellTiter-Glo ATP luminescence, 16 h; max response: stronger effect = lower value. In short, it runs like this: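 Cytotoxicity counter screen: intracellular ATP quantified by CellTiter-Glo luminescence in the same ARE-bla HepG2 plates, after 16 h compound exposure and a 2 h beta-lactamase substrate step.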

Test [16] can be described thus: qHTS assay for cell viability of HEK293 cells (AID 743288; active = well fitted curve in the direction sought with a large enough effect; an effect the other way counts as inactive or inconclusive; also: % is scaled to controls: 0 for no effect and ±100 for the full control effect; nearly all actives have a fitted effect of over 50% in size). The following applies: ATP luminescence (CellTiter-Glo), 18 h; max response: stronger effect = lower value. In short, it runs like this: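 The Tox21 protocol used parental HEK293 cells treated for 18 h at 37 C with compounds delivered by pintool; ATP-coupled luminescence after 30 min at room temperature gave viability.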

Test [17] is described as follows: qHTS assay for cell viability of the p53RE-bla HCT-116 cell line (AID 743292; active = well fitted curve in the direction sought with a large enough effect; an effect the other way counts as inactive or inconclusive; also: % is scaled to controls: 0 for no effect and ±100 for the full control effect; nearly all actives have a fitted effect of over 55% in size). The method, boiled down:
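ATP-based luminescent viability (CellTiter-Glo, 30 min RT) after 16 h compound treatment at 37 C of p53RE-bla HCT-116 cells, seeded at 4,000 cells/well and rested 5 h before dosing.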

Test [18] concerns the target Peroxisome proliferator-activated receptor delta (Homo sapiens) (UniProt Q03181). The test can be described thus: qHTS assay for small molecule agonists of peroxisome proliferator-activated receptor delta signaling (AID 588534).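 Also: 0% = DMSO basal wells and 100% = positive control agonist at 10 µM.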 The method, boiled down:
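Cell-based beta-lactamase reporter assay run in agonist mode: cells seeded and incubated 5 hrs at 37 C, compounds added and incubated 18 hrs at 37 C. CCF4 dye fluorescence read after 2 hrs at RT; EC50 and efficacy from Hill fits.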

Test [19] is described as follows: qHTS assay for small molecule antagonists of peroxisome proliferator-activated receptor delta signaling (AID 588535).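 Also: cells co-treated with a PPAR-delta agonist as stimulator during compound exposure.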 Conditions: HEK293T PPARd-UAS-bla, beta-lactamase FRET ratio, 18 h; 460 nm channel. In short, it runs like this:
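Cell-based beta-lactamase assay in antagonist mode: 4000 HEK293T PPAR-delta-UAS-bla cells per well, 5 hr preincubation then 18 hr compound incubation at 37 C. IC50 obtained by Hill equation fitting.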

In test [20] the target is Glucocorticoid receptor (Homo sapiens) (UniProt P04150). The test can be described thus: qHTS assay for small molecule agonists of glucocorticoid receptor signaling (AID 588532; active = well fitted curve in the direction sought with a large enough effect in the signal ratio, with a control signal flat; the % refers to the signal ratio;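 also: 100% = dexamethasone at 0.1 µM and 0% = DMSO only wells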). The following applies: HeLa MMTV-bla, beta-lactamase ratio, agonist, 18 h; activation: stronger effect = higher value, percent of dexamethasone control, DMSO zero. In short, it runs like this: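 Using MMTV-bla HeLa cells in medium with 1% stripped FBS and 25 mM HEPES, compounds were titrated and incubated overnight-length (18 h). Beta-lactamase cleavage of CCF4 was quantified by dual-emission fluorescence.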
Glucocorticoid receptor (Homo sapiens), sequence (P04150 whole entry, looked up): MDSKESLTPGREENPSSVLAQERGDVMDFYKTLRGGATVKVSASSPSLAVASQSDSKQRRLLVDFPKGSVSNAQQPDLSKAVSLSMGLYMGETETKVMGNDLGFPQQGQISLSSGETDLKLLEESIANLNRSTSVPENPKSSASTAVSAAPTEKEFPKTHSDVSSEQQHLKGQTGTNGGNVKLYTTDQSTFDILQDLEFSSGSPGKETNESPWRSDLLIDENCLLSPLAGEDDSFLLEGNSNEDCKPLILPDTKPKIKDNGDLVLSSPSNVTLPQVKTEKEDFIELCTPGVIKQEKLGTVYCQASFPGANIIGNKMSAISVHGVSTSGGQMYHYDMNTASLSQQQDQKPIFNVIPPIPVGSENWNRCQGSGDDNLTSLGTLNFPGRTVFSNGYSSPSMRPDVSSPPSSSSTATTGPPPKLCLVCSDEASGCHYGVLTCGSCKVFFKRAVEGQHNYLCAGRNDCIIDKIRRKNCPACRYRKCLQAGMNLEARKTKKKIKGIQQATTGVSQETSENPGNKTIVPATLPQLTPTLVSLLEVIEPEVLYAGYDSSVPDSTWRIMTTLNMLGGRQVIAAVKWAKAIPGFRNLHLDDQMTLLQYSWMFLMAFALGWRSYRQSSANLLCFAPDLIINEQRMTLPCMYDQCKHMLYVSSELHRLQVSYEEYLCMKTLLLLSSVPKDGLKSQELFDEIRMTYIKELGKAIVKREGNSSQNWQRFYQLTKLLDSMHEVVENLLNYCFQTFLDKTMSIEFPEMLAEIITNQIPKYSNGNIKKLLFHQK

Vitamin D3 receptor (Homo sapiens), sequence (P11473 whole entry, looked up): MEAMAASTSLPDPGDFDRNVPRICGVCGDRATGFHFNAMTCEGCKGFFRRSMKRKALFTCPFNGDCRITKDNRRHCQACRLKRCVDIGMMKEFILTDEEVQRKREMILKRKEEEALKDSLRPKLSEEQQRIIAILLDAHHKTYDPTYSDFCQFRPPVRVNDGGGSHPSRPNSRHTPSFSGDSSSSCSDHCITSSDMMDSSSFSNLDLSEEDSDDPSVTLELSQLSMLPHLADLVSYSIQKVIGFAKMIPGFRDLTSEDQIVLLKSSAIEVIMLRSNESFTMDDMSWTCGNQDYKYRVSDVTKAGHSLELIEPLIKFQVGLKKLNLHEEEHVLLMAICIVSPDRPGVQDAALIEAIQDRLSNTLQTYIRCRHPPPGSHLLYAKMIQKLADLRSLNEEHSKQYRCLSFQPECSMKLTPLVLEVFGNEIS
Thyroid hormone receptor beta (Homo sapiens), sequence (P10828 whole entry, looked up): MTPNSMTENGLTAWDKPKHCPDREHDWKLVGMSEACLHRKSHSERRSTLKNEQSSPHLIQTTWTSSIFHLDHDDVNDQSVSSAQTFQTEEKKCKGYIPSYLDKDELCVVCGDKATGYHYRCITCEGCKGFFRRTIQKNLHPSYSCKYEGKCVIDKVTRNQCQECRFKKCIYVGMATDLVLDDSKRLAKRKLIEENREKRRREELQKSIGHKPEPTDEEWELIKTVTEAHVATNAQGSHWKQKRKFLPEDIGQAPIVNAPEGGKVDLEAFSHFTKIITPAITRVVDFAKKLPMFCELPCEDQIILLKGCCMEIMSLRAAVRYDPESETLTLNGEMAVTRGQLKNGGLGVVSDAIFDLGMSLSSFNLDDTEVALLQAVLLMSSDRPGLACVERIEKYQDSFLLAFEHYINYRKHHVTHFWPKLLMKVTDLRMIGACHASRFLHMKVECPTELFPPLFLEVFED
Retinoic acid receptor RXR-alpha (Homo sapiens), sequence (P19793 whole entry, looked up): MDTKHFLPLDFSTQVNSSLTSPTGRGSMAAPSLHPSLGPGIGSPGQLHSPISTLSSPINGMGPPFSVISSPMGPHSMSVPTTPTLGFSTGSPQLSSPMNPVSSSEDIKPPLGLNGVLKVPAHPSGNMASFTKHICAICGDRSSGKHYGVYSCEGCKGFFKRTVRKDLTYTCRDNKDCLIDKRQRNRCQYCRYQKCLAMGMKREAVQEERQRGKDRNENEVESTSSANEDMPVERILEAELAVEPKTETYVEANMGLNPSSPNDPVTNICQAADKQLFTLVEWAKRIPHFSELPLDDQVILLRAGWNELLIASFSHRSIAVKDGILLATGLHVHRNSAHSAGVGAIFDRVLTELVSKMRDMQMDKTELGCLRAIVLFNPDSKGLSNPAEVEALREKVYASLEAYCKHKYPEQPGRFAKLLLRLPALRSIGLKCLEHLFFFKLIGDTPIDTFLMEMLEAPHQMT
Bile acid receptor (Homo sapiens), sequence (Q96RI1 whole entry, looked up): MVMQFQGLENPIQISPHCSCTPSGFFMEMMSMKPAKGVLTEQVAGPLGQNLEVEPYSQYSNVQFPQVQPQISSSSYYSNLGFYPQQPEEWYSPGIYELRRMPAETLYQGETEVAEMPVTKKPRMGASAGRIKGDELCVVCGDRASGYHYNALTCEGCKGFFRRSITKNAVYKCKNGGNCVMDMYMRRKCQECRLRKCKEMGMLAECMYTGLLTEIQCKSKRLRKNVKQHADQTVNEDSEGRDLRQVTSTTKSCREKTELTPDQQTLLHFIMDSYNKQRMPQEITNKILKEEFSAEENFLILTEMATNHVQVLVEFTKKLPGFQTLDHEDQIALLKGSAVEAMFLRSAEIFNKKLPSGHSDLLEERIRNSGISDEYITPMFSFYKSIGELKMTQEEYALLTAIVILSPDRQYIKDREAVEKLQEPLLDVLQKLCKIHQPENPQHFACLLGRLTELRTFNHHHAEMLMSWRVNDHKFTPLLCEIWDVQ
Peroxisome proliferator-activated receptor alpha (Homo sapiens), sequence (Q07869 whole entry, looked up): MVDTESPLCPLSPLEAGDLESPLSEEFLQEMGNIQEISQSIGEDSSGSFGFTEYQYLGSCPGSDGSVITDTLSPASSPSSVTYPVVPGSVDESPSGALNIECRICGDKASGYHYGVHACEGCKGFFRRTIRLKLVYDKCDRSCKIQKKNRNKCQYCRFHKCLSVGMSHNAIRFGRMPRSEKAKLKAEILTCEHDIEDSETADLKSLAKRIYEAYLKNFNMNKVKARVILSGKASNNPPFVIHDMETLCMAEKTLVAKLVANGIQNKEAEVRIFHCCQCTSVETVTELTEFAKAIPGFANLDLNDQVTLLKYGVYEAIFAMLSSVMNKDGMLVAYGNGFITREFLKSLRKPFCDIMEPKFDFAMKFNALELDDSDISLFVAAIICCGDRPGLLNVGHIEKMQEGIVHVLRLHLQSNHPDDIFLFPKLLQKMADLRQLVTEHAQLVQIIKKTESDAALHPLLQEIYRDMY
Peroxisome proliferator-activated receptor delta (Homo sapiens), sequence (Q03181 whole entry, looked up): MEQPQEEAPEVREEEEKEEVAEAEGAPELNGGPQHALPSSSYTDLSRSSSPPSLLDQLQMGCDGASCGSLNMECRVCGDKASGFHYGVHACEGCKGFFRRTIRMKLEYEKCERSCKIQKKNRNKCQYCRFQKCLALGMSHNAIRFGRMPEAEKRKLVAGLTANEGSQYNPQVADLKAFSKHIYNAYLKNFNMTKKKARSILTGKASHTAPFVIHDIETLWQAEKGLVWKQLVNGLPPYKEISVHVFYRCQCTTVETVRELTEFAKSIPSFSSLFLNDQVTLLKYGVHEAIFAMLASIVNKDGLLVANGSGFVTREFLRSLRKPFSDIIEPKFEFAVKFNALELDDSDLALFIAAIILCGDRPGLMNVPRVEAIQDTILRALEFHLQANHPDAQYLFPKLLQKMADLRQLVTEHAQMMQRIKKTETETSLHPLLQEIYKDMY

Regarding `COP(=O)(OC)Oc1nc(Cl)c(Cl)cc1Cl`, the Potency result in test [1], in [3], in test [5], in [6], in test [14] and in test [17] was “inactive” in each case. Besides, the activation in test [2] was -2.92% (inactive); in test [10], 6.76% (inactive); in [11] it was 1.02% (inactive); in [12] it was 1.43% (inactive). Also, the result in test [4] was inactive. Besides, the max response in [7] is -0.949%; in test [8], 1.04% (inactive); in test [13] it was -0.672% (inactive); in [15], -0.97% (inactive); in test [16], -6.19% (inactive). The activity change % (negative = inhibition) in test [9] was -14.5% (inactive).
As for `COC(=O)c1c(C(F)F)nc(C(F)(F)F)c(C2=NCCS2)c1CC(C)C`, the outcome in test [18] and in test [4] was inactive. The max response in test [19] was -95%; in [7] it was -11.1%; in test [8] it was -17.3% (inactive); in test [13], -1.35% (inactive); in test [15], 1.66% (inactive); in [16] it was -8.01% (inactive). Further, the Potency entry in test [3], in test [6], in test [14] and in test [17] was “inactive” in each case. In addition, the activity change % (negative = inhibition) in test [9] is -8.88% (inactive). In addition, the values for the activation in test [11] and in test [12] were -2.57% (inactive) and 2.1% (inactive), respectively.
For the molecule `CC(C)N1C(=O)N(c2ccccc2)CSC1=NC(C)(C)C`, the activation is -1.49% (inactive) and -3.83% (inactive) in test [20]; -1.27% (inactive) and 6.3% (inactive) in [10]; 0.243% (inactive) and -2.38% (inactive) in test [11]. The call in test [18] and in test [4] was inactive. The max response in test [19] was 43.5%; in [7] it was 0.399%; in test [8] it was -33.9% (inactive); in test [13] it was 0.0616% (inactive) and 14.7% (inactive); in test [15], 13.9% (inactive) and -6.65% (inactive); in [16], -17.9% (inactive). Also, the Potency result in [3], in [5], in test [6], in [14] and in test [17] was “inactive” each time.
Regarding `c1ccc2c(c1)c1cccc3ccc4cccc2c4c31`, the activation in [2] was -3.29% (inactive) and 7.3% (inactive). In addition, the outcome in test [18] and in test [4] was inactive. The Potency entry in [6] and in test [14] was “inactive” throughout.
With `CNC(=O)N(C)c1nc2ccccc2s1`, the Potency result in [1], in [3], in [5] and in [17] was “inactive” throughout. Besides, the activation in test [2] is 4.82% (inactive); in test [11] it was 0.981% (inactive). In addition, the outcome in test [18] and in test [4] was inactive. Further, the max response in test [7] is 0.29%; in [13] it was -2.93% (inactive); in test [15], -8.17% (inactive). For the same molecule, the activity change % (negative = inhibition) in test [9] was 9.18% (inactive). The Potency in test [12] was 44.7 µM (active).
As to `CCOC(=O)COc1cc(-c2nn(C)c(OC(F)F)c2Cl)c(F)cc1Cl`, the values for the activation in test [20], in [10] and in [11] were -3.65% (inactive), -1.21% (inactive) and 1.18% (inactive), respectively. The max response in [19] is 58.4%; in test [7], 16.9%; in test [8], -15.1% (inactive); in [13], -0.355% (inactive); in test [15], 13.2% (inactive); in test [16], -5.44% (inactive). Besides, the Potency entry in test [3], in test [5], in test [6], in test [14] and in [17] was “inactive” in each case. Moreover, the activity change % (negative = inhibition) in [9] is 7.86% (inactive).
As for `CC(C)=C[C@@H]1[C@@H](C(=O)OCN2C(=O)C3=C(CCCC3)C2=O)C1(C)C`, the activation is 11.7% (inactive) in test [20], 11.9% (inactive) in [10] and -1.3% (inactive) in [12]. Besides, the Potency result in test [3], in test [6], in test [14] and in test [17] was “inactive” each time. Further, the max response in [7] is -15.3%; in [8] it was 18% (inactive); in test [15] it was -22.2% (inactive); in [16] it was -11.5% (inactive). In addition, the activity change % (negative = inhibition) in test [9] is 7.01% (inactive).

(Values after PubChem BioAssay (NCATS).)
